Test results published in paper PMC7862700, “An all-to-all approach to the identification of sequence-specific readers for epigenetic DNA modifications on cytosine”.

How the values were obtained:
Assay in all cases: DAPPL (digital affinity profiling via proximity ligation, sequencing); 10 mM Tris-HCl pH 7.5, 50 mM NaCl, 1 mM DTT, 4% glycerol, room temperature, 30 min; GST-TFs on glutathione beads, 16-mer random dsDNA library, 0.1% formaldehyde crosslink after washing; high values mean tight binding
FEV = target: T1, FEV (Homo sapiens, UniProt Q99581 1-238); details: protein: recombinant; tags: N-terminal GST; dsDNA, one strand shown
T1 sequence: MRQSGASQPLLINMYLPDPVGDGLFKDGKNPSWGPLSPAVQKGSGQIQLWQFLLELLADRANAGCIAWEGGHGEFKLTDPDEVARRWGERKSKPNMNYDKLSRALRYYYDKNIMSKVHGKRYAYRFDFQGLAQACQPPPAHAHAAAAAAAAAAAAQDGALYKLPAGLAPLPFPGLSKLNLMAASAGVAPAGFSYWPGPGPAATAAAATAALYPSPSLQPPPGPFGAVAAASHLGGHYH
Method in brief: (§1)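 Yeast served to express human transcription factors as GST fusions, which were then captured on glutathione beads and labelled with DNA barcodes. Pooled with a tag-only sample, they were incubated with 200 nmole of a 16-mer random double-stranded DNA library for 30 min at room temperature in Tris/NaCl/DTT/glycerol buffer, washed, crosslinked with 0.1% formaldehyde, ligated by proximity, amplified by PCR and sequenced. Dividing each hexamer's read frequency for a factor by its frequency for the tag-only sample gives the binding signal.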

ETV5 = ETV5 (Homo sapiens, UniProt P41161 1-510); details: protein: recombinant; tags: N-terminal GST; dsDNA, one strand shown
ETV5, sequence (P41161 whole entry): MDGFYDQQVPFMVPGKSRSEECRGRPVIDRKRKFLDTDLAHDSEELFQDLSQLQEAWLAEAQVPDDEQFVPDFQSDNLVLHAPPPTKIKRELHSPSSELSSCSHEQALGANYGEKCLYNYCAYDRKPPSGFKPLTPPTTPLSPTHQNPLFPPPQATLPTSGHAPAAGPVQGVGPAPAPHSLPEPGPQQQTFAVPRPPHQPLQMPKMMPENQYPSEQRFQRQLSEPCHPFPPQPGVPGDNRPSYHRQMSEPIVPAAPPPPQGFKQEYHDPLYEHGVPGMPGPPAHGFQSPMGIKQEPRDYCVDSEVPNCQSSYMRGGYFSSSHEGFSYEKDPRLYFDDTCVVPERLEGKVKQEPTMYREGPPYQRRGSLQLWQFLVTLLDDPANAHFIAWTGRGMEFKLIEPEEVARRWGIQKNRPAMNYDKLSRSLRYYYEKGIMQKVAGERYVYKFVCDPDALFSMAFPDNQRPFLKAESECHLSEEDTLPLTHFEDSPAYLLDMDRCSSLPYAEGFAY
Method in brief: as §1

HSF1 = HSF1 (Homo sapiens, UniProt Q00613 1-529); details: protein: recombinant; tags: N-terminal GST; chain copies: 3; dsDNA, one strand shown
HSF1, sequence (Q00613 whole entry): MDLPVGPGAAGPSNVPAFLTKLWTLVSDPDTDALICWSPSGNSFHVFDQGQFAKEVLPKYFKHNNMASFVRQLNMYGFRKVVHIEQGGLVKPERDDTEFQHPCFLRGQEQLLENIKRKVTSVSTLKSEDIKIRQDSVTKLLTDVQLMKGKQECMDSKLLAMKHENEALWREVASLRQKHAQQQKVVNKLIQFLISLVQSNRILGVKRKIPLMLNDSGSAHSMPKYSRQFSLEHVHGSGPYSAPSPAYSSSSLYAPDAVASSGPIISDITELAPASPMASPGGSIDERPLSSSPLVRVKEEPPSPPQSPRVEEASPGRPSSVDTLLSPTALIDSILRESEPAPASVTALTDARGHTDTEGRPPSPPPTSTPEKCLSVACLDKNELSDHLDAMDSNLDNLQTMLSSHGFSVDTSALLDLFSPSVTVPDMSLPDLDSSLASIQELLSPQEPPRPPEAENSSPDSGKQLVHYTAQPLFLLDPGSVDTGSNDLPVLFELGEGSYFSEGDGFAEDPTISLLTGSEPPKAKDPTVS
Method in brief: as §1

SPIC = target: T2, SPIC (Homo sapiens, UniProt Q8N5J4 1-248); details: protein: recombinant; tags: N-terminal GST; dsDNA, one strand shown
T2 sequence: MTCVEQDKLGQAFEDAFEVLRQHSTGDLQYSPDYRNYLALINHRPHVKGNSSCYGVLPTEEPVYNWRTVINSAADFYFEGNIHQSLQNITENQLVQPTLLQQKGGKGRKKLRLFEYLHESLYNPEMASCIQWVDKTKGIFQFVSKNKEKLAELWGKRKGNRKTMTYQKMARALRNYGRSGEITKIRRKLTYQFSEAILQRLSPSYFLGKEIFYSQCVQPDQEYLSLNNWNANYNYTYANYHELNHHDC
Method in brief: as §1

ELF4 = ELF4 (Homo sapiens, UniProt Q99607 1-663); details: protein: recombinant; tags: N-terminal GST; dsDNA, one strand shown
ELF4, sequence (Q99607 whole entry): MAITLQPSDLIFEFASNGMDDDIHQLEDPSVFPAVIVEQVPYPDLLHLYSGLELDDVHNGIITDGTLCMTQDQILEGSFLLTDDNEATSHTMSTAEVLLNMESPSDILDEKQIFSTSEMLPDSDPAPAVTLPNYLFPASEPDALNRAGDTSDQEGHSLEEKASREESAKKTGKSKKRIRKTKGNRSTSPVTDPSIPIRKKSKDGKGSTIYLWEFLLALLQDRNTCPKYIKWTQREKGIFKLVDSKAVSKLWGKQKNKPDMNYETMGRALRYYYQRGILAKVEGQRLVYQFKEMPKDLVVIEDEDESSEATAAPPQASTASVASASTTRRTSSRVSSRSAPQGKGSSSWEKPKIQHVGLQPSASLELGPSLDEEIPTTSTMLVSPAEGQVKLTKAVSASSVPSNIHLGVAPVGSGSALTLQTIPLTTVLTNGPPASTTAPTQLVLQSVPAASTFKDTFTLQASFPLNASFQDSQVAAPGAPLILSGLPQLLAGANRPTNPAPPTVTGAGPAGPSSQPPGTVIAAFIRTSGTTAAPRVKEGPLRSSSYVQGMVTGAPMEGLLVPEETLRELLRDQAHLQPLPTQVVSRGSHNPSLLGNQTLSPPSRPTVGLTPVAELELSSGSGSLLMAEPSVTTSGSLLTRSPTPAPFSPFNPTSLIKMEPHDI
Method in brief: as §1

ELK4 = target: T3, ELK4 (Homo sapiens, UniProt P28324-2 1-405); details: protein: recombinant; tags: N-terminal GST; dsDNA, one strand shown
T3 sequence: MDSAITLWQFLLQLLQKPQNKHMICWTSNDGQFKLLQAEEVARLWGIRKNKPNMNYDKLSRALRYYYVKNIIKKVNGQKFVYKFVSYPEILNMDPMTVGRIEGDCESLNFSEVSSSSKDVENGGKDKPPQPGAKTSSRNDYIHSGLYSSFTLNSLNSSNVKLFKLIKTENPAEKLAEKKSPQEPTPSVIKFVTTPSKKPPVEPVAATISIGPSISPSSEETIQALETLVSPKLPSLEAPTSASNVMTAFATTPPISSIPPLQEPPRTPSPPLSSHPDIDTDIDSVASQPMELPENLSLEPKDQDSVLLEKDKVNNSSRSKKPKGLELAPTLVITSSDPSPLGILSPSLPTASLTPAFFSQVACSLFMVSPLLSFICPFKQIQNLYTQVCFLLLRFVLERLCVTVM
Method in brief: as §1

ETV2 = target: T4, ETV2 (Homo sapiens, UniProt O00321 1-342); details: protein: recombinant; tags: N-terminal GST; dsDNA, one strand shown
T4 sequence: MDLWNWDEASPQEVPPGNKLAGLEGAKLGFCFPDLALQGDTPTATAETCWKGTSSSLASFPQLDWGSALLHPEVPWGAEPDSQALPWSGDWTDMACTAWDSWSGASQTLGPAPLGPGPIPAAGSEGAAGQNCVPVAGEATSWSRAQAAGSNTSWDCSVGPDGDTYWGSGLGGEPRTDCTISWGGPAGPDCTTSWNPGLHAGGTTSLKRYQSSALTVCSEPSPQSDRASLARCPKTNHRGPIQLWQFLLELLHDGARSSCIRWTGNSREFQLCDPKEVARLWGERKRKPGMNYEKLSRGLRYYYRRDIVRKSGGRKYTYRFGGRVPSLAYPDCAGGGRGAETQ
Method in brief: as §1

ELF3 = target: T5, ELF3 (Homo sapiens, UniProt P78545 1-371); details: protein: recombinant; tags: N-terminal GST; dsDNA, one strand shown
T5 sequence: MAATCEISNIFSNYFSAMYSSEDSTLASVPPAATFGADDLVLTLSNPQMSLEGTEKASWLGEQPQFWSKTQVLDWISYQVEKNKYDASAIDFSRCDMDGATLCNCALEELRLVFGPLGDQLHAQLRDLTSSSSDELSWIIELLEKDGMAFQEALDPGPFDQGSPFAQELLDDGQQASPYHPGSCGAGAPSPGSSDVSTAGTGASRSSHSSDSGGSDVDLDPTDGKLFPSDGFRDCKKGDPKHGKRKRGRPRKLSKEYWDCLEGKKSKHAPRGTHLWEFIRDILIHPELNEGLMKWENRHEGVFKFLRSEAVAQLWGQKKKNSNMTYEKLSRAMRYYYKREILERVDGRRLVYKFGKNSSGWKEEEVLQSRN
Method in brief: as §1

CRX = CRX (Homo sapiens, UniProt O43186 1-299); details: protein: recombinant; tags: N-terminal GST; dsDNA, one strand shown
CRX, sequence (O43186 whole entry): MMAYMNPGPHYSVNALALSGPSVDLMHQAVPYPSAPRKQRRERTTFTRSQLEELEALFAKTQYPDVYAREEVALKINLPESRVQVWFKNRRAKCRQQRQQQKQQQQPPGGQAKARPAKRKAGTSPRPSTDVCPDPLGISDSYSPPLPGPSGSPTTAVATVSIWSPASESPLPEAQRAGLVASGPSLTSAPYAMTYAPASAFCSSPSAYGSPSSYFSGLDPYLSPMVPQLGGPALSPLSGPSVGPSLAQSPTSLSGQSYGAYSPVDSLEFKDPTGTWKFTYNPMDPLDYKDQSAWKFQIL
Method in brief: as §1

ETV1 = ETV1 (Homo sapiens, UniProt P50549 1-477); details: protein: recombinant; tags: N-terminal GST; dsDNA, one strand shown
ETV1, sequence (P50549 whole entry): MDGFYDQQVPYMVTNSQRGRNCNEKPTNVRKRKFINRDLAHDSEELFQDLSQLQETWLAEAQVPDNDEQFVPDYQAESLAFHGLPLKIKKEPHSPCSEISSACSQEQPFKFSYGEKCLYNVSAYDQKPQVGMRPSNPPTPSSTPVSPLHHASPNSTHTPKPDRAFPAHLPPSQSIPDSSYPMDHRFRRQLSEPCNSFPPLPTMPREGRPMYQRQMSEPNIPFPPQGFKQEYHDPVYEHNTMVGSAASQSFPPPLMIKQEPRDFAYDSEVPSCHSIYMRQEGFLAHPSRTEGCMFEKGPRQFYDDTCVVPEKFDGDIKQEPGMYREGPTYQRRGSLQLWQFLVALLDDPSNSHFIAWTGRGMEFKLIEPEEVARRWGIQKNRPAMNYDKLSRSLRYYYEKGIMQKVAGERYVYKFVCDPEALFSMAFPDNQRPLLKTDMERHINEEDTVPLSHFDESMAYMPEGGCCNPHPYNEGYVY
Method in brief: as §1

ERF = target: T6, ERF (Homo sapiens, UniProt P50548 1-548); details: protein: recombinant; tags: N-terminal GST; dsDNA, one strand shown
T6 sequence: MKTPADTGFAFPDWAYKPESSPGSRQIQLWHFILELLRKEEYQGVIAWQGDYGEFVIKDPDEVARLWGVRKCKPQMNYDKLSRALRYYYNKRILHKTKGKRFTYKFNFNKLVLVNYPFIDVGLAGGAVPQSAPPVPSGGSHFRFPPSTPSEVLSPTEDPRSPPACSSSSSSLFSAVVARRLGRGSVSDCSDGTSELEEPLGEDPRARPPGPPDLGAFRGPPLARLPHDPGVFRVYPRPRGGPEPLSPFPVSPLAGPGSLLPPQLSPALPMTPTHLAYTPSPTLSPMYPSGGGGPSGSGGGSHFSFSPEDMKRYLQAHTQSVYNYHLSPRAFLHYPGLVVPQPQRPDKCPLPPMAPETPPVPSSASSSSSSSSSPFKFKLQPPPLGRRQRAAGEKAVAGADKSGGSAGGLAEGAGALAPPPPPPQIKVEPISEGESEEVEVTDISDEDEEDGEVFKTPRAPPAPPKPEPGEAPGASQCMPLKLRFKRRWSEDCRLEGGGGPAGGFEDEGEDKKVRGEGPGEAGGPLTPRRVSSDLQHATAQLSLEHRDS
Method in brief: as §1

ETV3L = target: T7, ETV3L (Homo sapiens, UniProt Q6ZN32 1-361); details: protein: recombinant; tags: N-terminal GST; dsDNA, one strand shown
T7 sequence: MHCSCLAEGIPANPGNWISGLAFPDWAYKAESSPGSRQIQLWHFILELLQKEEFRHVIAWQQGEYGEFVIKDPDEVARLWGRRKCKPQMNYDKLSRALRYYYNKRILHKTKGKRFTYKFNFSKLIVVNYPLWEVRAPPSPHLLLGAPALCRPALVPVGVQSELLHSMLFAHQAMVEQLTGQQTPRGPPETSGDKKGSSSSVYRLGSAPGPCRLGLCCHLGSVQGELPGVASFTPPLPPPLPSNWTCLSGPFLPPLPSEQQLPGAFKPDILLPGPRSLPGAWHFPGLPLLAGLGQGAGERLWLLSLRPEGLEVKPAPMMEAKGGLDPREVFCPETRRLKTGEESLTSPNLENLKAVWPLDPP
Method in brief: as §1

ETS2 = target: T8, ETS2 (Homo sapiens, UniProt P15036 1-469); details: protein: recombinant; tags: N-terminal GST; dsDNA, one strand shown
T8 sequence: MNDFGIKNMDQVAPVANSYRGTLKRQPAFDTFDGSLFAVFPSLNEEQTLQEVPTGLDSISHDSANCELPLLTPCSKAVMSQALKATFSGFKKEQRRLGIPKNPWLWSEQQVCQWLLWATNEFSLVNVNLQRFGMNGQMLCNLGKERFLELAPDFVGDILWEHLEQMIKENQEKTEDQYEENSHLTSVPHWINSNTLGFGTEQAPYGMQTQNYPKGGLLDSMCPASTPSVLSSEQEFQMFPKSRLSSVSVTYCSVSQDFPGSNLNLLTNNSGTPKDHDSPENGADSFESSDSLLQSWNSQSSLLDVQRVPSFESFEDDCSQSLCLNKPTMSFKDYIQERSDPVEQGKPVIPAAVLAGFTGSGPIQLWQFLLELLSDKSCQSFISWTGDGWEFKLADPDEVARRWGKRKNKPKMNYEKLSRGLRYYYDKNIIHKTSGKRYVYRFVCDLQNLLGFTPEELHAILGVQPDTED
Method in brief: as §1

SPDEF = target: T9, SPDEF (Homo sapiens, UniProt O95238 1-335); details: protein: recombinant; tags: N-terminal GST; dsDNA, one strand shown
T9 sequence: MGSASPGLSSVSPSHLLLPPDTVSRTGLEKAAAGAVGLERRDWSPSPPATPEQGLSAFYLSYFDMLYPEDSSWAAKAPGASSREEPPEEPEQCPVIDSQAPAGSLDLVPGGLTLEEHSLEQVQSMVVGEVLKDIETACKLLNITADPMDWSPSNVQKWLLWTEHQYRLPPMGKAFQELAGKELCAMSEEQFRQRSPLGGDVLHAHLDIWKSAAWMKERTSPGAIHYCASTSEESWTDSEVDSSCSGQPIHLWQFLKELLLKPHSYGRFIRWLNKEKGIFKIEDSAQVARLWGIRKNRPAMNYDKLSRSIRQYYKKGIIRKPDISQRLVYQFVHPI
Method in brief: as §1

ETV7 = target: T10, ETV7 (Homo sapiens, UniProt Q9Y603 1-341); details: protein: recombinant; tags: N-terminal GST; dsDNA, one strand shown
T10 sequence: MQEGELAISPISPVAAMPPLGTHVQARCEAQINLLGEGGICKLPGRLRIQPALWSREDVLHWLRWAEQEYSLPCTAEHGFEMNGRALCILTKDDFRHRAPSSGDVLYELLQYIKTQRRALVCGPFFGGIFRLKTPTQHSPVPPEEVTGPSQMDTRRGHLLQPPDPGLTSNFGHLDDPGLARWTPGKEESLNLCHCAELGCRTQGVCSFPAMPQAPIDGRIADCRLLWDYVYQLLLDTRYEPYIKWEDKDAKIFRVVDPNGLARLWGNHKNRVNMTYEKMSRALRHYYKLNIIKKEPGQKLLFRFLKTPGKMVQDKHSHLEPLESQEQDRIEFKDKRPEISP
Method in brief: as §1

ELF5 = target: T11, ELF5 (Homo sapiens, UniProt Q9UKW6-2 1-255); details: protein: recombinant; tags: N-terminal GST; dsDNA, one strand shown
T11 sequence: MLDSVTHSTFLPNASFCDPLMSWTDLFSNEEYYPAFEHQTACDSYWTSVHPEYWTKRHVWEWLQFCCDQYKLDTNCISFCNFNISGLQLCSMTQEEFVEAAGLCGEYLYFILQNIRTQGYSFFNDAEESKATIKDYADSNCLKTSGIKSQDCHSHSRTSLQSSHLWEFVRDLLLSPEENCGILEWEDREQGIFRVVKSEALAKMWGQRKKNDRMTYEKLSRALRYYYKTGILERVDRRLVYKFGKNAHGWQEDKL
Method in brief: as §1

ETV3 = target: T12, ETV3 (Homo sapiens, UniProt P41162-2 1-143); details: protein: recombinant; tags: N-terminal GST; dsDNA, one strand shown
T12 sequence: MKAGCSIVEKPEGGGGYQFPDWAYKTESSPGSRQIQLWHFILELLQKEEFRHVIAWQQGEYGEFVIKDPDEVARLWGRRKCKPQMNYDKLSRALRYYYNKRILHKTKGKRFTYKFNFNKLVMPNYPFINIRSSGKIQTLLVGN
Method in brief: as §1

ETV6 = ETV6 (Homo sapiens, UniProt P41212 1-452); details: protein: recombinant; tags: N-terminal GST; dsDNA, one strand shown
ETV6, sequence (P41212 whole entry): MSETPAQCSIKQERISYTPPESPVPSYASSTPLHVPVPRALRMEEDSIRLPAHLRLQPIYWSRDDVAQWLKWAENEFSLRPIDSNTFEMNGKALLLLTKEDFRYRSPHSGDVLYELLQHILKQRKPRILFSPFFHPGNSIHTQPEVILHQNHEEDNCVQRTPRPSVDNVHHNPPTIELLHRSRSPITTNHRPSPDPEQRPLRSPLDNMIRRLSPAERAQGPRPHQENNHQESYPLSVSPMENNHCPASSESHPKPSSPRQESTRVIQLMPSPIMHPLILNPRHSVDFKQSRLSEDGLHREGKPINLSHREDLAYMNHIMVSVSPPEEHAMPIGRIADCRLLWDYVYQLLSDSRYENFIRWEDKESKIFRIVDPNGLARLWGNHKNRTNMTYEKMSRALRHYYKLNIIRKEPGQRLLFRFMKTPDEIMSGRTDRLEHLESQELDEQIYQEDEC
Method in brief: as §1

CCTCTG
binding signal (FEV): 1.48 fold enrichment (6-mer frequency, TF over GST control) | binding signal (ETV5): 1.56 fold enrichment (6-mer frequency, TF over GST control) | binding signal (HSF1): 1.39 fold enrichment (6-mer frequency, TF over GST control) | binding signal (SPIC): 1.44 fold enrichment (6-mer frequency, TF over GST control) | binding signal (ELF4): 1.66 fold enrichment (6-mer frequency, TF over GST control) | binding signal (ELK4): 1.9 fold enrichment (6-mer frequency, TF over GST control) | binding signal (ETV2): 1.5 fold enrichment (6-mer frequency, TF over GST control) | binding signal (ELF3): 1.73 fold enrichment (6-mer frequency, TF over GST control) | binding signal (CRX): 1.36 fold enrichment (6-mer frequency, TF over GST control) | binding signal (ETV1): 1.67 fold enrichment (6-mer frequency, TF over GST control) | binding signal (ERF): 1.65 fold enrichment (6-mer frequency, TF over GST control) | binding signal (ETV3L): 1.36 fold enrichment (6-mer frequency, TF over GST control) | binding signal (ETS2): 1.42 fold enrichment (6-mer frequency, TF over GST control) | binding signal (SPDEF): 1.54 fold enrichment (6-mer frequency, TF over GST control) | binding signal (ETV7): 1.79 fold enrichment (6-mer frequency, TF over GST control) | binding signal (ELF5): 1.5 fold enrichment (6-mer frequency, TF over GST control) | binding signal (ETV3): 1.64 fold enrichment (6-mer frequency, TF over GST control) | binding signal (ETV6): 1.39 fold enrichment (6-mer frequency, TF over GST control)
